The campaign covered roughly 290,000 compounds. About 3,000 (1%) were called active. No stated cut-off is given here; in the data, active means inhibition mostly above about 36% (no sharp cut-off); inactive means mostly below about 34%. Many of the other results were omitted from the sample, so actives are more common in it than they were.
target: T1, Nucleotide-binding oligomerization domain-containing protein 1, Homo sapiens (UniProt Q9Y239); test: NOD1 signaling inhibitors, primary screen, cell-based, luminescence, uHTS (AID 1578)
T1 sequence (whole entry): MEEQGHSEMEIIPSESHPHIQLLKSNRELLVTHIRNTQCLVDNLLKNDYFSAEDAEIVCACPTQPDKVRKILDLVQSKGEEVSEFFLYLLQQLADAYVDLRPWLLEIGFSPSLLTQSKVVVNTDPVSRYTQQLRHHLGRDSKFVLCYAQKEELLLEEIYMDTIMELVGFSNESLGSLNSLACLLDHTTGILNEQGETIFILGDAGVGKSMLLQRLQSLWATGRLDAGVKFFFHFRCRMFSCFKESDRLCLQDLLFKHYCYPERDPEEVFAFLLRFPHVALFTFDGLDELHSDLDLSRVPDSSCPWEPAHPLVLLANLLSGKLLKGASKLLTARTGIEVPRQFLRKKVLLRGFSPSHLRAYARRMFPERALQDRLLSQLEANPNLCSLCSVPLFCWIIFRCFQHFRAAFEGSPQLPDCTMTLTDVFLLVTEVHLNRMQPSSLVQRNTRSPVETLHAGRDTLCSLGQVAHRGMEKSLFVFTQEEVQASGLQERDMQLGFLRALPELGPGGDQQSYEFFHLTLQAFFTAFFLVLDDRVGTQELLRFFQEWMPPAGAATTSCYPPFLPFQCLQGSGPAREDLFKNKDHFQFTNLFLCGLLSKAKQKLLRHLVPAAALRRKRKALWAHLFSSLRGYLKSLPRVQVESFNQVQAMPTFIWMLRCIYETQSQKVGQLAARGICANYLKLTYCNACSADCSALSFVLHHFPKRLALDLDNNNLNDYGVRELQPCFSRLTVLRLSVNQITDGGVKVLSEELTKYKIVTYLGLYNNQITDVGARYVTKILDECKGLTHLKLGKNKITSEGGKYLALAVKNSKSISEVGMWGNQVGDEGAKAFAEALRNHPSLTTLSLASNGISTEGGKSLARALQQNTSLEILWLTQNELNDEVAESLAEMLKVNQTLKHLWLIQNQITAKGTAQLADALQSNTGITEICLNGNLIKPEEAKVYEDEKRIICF

outcome, active:
O=C(Nc1ccc([N+](=O)[O-])cc1)Nc1nc(-c2ccc(Cl)s2)cs1, COCCn1c(=S)[nH]c2cc(C(=O)N3CCCC(C)C3)ccc2c1=O (stereo not drawn), CCCCCCc1cc2cc(S(=O)(=O)c3ccc(F)c(Cl)c3)c(=O)oc2cc1O, O=C(CCl)N1N=C(c2cccs2)CC1c1ccco1 (stereo not drawn), O=C(NC(=C(Cl)Cl)S(=O)(=O)c1ccc(Cl)cc1)c1ccccc1, Cn1c(=O)[nH]c(=O)c2c1nc([N+](=O)[O-])n2Cc1ccccc1, COc1ccc2ncn(-c3ccccc3)c2c1, Cn1nccc1C(=O)NC1CCCc2c1cnn2-c1ccc(C(C)(C)C)cc1 (stereo not drawn), CCOC(=O)c1ccc(NC(=O)Cn2ncc(Cl)c(Cl)c2=O)cc1, CN(Cc1ccccc1)S(=O)(=O)c1nnc(NC(=O)c2ccc(F)cc2)s1, Cc1ccc(C(=O)NC(C#N)=C(Cl)Cl)cc1, COc1ccc2cc3c(N)nn(C(=O)C4CCC(C(C)(C)C)CC4)c3nc2c1 (stereo not drawn), O=C(Nc1ccccc1C(=O)Nc1nnc(C(F)(F)F)s1)c1ccccc1Cl, COc1ccc(NS(=O)(=O)c2cccc(NC(=O)c3ccc(Cl)nc3)c2)cc1, C(=N\Nc1nc2ccccc2s1)/c1ccccn1, COc1ccc(-c2cc(C)no2)cc1S(=O)(=O)N1CCN(c2ccccc2F)CC1, C/C(=N\NC(=O)c1cccc2ccccc12)c1ccccn1, Cc1ccc(Cl)cc1N1CCN(C(=O)c2cc3c(=O)[nH]c4ccccc4c3n2C)CC1, Cc1cc(Nc2cccc([N+](=O)[O-])c2)n2c(nc3ccccc32)c1C#N, COC(=O)c1sc(NC(=O)c2cc(-c3ccccc3)nc3ccccc23)c(C#N)c1C, Cc1cccc(NC(=S)N/N=C/c2ccc([N+](=O)[O-])s2)c1, O=C(/C=C/c1ccc([N+](=O)[O-])s1)N1CCCCC1, Cc1cc(C(=O)N/N=C/c2cc(Br)ccc2OC(=O)c2ccccc2)n[nH]1, COc1cc(/C=C/C(=O)c2ccc(NS(=O)(=O)c3ccc(C)cc3)cc2)cc(OC)c1O, Cc1cc(NC(=O)c2cccs2)n(-c2nc3ccccc3[nH]2)n1, O=c1c2ccccc2nc(/C=C/c2cc(Br)ccc2O)n1CCCO, CC1CCC/C=C/C(=O)c2c(O)cc(O)cc2CC(=O)O1 (stereo not drawn), Cc1ccc(Sc2c(C=O)c3ccccc3n2C)cc1, Cc1ccc(S(=O)(=O)Nc2cccc3ncccc23)s1, COc1ccc(OC)c(Nc2nc(N)nc(CCl)n2)c1, O=c1c(C(c2ccccc2)c2c(O)sc3ccccc3c2=O)c(O)sc2ccccc12, COc1ccc(-c2cc(C(F)(F)F)nc(S(C)(=O)=O)n2)cc1, O=c1cc(CSc2nnc(-c3cccs3)n2Cc2ccccc2)nc2sc3ccccc3n12, CCCCN(C)S(=O)(=O)c1ccc(C(=O)Nc2nnc(-c3cccs3)o2)cc1, Cc1csc2c(N3CCN(C(=S)Nc4ccc(C(F)(F)F)cc4)CC3)ncnc12, Nc1cc2ccncc2c2ccccc12, CCS(=O)(=O)c1ncc(Cl)c(C(=O)Nc2ccc(C)cc2)n1, COc1cc(/C=C/c2ccc3cccc(O)c3n2)cc(OC)c1OC, COc1ccc(-c2cnc(N)nc2-c2ccc(OC)cc2O)cc1, COc1ccc(C(=O)Nc2ccccc2C(=O)N/N=C/c2ccccn2)cc1OC, O=c1c2c(nc3c(-c4ccc(Cl)cc4)c[nH]n13)CCC2, Cn1c(=O)[nH]c(=O)c2c1nc(N1CCC(Cc3ccccc3)CC1)n2Cc1ccccc1, Cc1ccc(-c2nn(-c3ccccc3)cc2/C=N/NC(=O)c2ccc(Br)o2)cc1, COc1ccc(CS(=O)/C(Cl)=C(/Cl)C(=O)Nc2ccc(OC)nc2)cc1 (stereo not drawn), COc1ccc(-c2csc(NC(=O)c3ccccc3NS(=O)(=O)c3ccc(F)c(F)c3)n2)cc1, C=CS(=O)(=O)c1ccc(Oc2ccc(S(=O)(=O)C=C)cc2)cc1, COc1cc(/C=C2\SC(=N)N(c3ccc(F)cc3)C2=O)ccc1O, Cc1nc(SCC(=O)Nc2nc3ccccc3s2)c(C#N)c(C)c1C, CN(C)/C=C/c1c([N+](=O)[O-])c2ccc(O)cc2n1-c1ccccc1, Cc1cc(Br)ccc1NC(=O)CNC(=O)Cn1ncc(Cl)c(Cl)c1=O, COc1ccc(NC(=O)/C(Cl)=C(/Cl)S(=O)Cc2ccc(C)cc2)cn1 (stereo not drawn), C/C(=N\NC(=O)c1cccc(Br)c1)c1ccccn1, COc1ccc(-c2cc3nc(CCl)[nH]c(=O)c3s2)cc1, COc1ccc(-c2cncnc2-c2ccc(OC)cc2O)cc1, CC1=C(C(=O)OCc2ccc3c(c2)OCO3)C(c2ccccc2)NC(=O)N1 (stereo not drawn), COc1cc(OC)cc(-c2cc3nc(C)c(CCC(=O)O)c(C)n3n2)c1, O=C(COC(=O)c1ccccc1C(=O)c1ccc(Cl)c([N+](=O)[O-])c1)NC1CC1, CCCn1c(SCC(=O)Nc2nc3c(s2)CCCC3)nc2c1c(=O)n(C)c(=O)n2C, O=C(c1nnsc1S(=O)(=O)c1ccc(Cl)cc1)N1CCOCC1, Br.CCCCCCCCn1ccc(=N)cc1, CC(C)(C)C(=O)/C(=C/c1ccc(Cl)cc1)n1cncn1, Cc1c(C#N)c(NC(=O)CCl)n(Cc2cccs2)c1C, N#Cc1c2ccc(O)cc2n2ccccc12, Oc1c(I)cc(Cl)c2cccnc12, COc1ccc(CC(=O)Nc2cccc(-c3nnc(-c4ccc(C)cc4)o3)c2)cc1OC, C=C1C(=O)O[C@@H]2C[C@@H](C)[C@@H]3C=CC(=O)[C@@]3(C)[C@@H](OC(C)=O)[C@H]12, N#Cc1c(NC(=O)CSc2ncn[nH]2)sc2c1CCCC2, Cc1ccc(OCCN2CCN(c3ncnc4sc(C)c(C)c34)CC2)cc1, CC(Oc1ccc(Br)cc1)c1nc2c3ccccc3nc(=S)n2[nH]1 (stereo not drawn), COCCn1c(C)cc(C(=O)COC(=O)c2cccc(O)c2)c1C, Cc1ccc2nc(-c3ccc4c(c3)OCCO4)cn2c1, COc1ccc(C(=O)/C=C/C(=O)N(CC(=O)NC2CCCCC2)Cc2ccccc2OC)c(O)c1, O=C(N/N=C/c1ccc([N+](=O)[O-])s1)c1ccncc1, COc1ccc(CN(C)Cc2nc(Cc3cccc(F)c3)no2)c2cccnc12, CN(C)S(=O)(=O)c1cccc(NC(=O)CSc2cccc3cccnc23)c1, Cc1cnc(NC(=O)C2CC(=O)N(c3cccc(Cl)c3)C2)s1 (stereo not drawn), Cc1cccc(NC(=O)/C=C/c2ccc([N+](=O)[O-])s2)c1, COc1ccc(OC)c(CCNC(=O)Cn2nc(C)c3c(C)n(-c4ccc(C)cc4)nc3c2=O)c1, CCOC(=O)c1cccc2c1-c1ccccc1/C2=N/O, CC1CCc2c(sc(NC(=O)CSc3ncn[nH]3)c2C#N)C1 (stereo not drawn), O=c1oc2ccc(Br)cc2cc1S(=O)(=O)c1ccc(F)cc1, N#C/C(=C(/O)COC(=O)COc1cccc(Br)c1)c1nc2ccccc2[nH]1, N#Cc1cccc(NC(=O)COC(=O)c2ccccc2C(=O)c2ccc(Cl)c([N+](=O)[O-])c2)c1, Cc1c(C)n(Cc2ccccc2)c2ncnc(Cl)c12, S=C(Nc1ccc(Cl)c(Cl)c1)NC1CCCCC1, CC[n+]1c(C=C2C=C(C)OC(C)=C2)sc2ccccc21.[Cl-], Cc1c(C(=O)Nc2nc3ccccc3[nH]2)oc2ccc(Br)cc12, Cc1ccc(NC(=O)/C=C/c2ccc([N+](=O)[O-])s2)c(C)c1, O=S1(=O)C=C(Sc2nc3cc(Cl)ccc3o2)c2ccccc21, CN(Cc1ccccc1)C(=S)NC(=O)c1ccc(-c2ccccc2)cc1, Cc1csc2ncnc(N3CCN(C(=S)Nc4ccc(F)cc4F)CC3)c12, COc1ccccc1-c1cc(C(F)(F)F)nc(S(C)(=O)=O)n1, Cc1ccc(-c2nn(CCC(=O)O)cc2/C=C\C(=O)c2ccc(Br)cc2)cc1, O=C(OCn1ncc(Br)c(Br)c1=O)c1c(F)cccc1F, COc1ccc(-c2nnc(NC(=O)c3ccc(F)cc3)o2)cc1, O=[N+]([O-])c1nn(-c2ccc3c(c2)OCCO3)n(O)c1=Nc1ccccc1, O=C(/C=C/c1ccc2c(c1)OCO2)Nc1nc(-c2ccccc2)cs1, CCOC(=O)c1sc(NC(=O)c2cc(-c3ccccc3C)nc3ccccc23)c(C#N)c1C, COc1nc(Nc2nc3ccccc3c(=O)[nH]2)nc2ccc(C)cc12, O=C(Nc1ccc(C(F)(F)F)cc1)C1CCN(S(=O)(=O)c2ccc(N3CCCC3=O)cc2)CC1, COc1ccc(-c2cn[nH]c2-c2ccc(OC)cc2)cc1, Cn1nccc1C(=O)NC1CCCc2c1cnn2-c1ccc(F)cc1F (stereo not drawn), N#C/C(=C(/O)Cc1cccc2ccccc12)c1nc2ccccc2s1, O=c1c2c(nc3c(-c4ccc(Cl)cc4)c[nH]n13)CCCC2, O=C(Nc1nnc(-c2ccc3c(c2)CCCC3)o1)c1ccccc1Cl, CCCCCCCC[n+]1cccc2c3ccccc3ccc21.[I-], CC(=O)Oc1c(C)cc(Cl)cc1C(=O)Nc1ccc([N+](=O)[O-])cc1Cl, Cc1ccc(S(=O)(=O)Nc2cccc3cccnc23)cc1
